Where “and” joins values, the source holds several entries; their conditions need not be identical. Equal entries are not always repeated. About 520 (0.16%) of roughly 330,000 compounds were called active.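 The calls were made as follows: active = inhibition of at least 50% in every replicate; inconclusive = best replicate reaches 50% inhibition but some replicates fall short; inactive = the rest.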 Many of the other results were omitted from the sample, so actives are more common in it than they were. More than one record can exist for a structure, and the calls need not agree.

Histone acetyltransferase RTT109 (Candida albicans (strain SC5314 / ATCC MYA-2876)), sequence (Q5AAJ8 whole entry, looked up): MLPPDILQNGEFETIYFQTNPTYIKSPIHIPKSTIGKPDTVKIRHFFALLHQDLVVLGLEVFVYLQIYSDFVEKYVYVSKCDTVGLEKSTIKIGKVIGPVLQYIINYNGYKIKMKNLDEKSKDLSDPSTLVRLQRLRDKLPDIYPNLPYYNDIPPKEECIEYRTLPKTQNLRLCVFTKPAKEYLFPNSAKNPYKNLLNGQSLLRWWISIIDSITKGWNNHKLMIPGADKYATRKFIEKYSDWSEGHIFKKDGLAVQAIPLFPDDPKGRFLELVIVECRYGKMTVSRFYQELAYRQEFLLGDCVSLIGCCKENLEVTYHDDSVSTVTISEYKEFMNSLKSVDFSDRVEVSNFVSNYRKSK

The assay has as its target Histone acetyltransferase RTT109 (Candida albicans (strain SC5314 / ATCC MYA-2876)) (UniProt Q5AAJ8). Kind of assay: inhibitors of C. albicans Rtt109/Vps75 HAT, primary screen, biochemical, ThioGlo CoA-SH fluorescence, plate reader (AID 540336). To be noted: purified Rtt109/Vps75, ThioGlo CoA-SH fluorescence, 4 h; at 34.9 µM; stronger effect = higher value.
As a reminder, the inhibition is the relative decrease from the control value, in per cent. On to `O=C(CCC(=O)N1CCN(S(=O)(=O)c2ccc(Cl)cc2)CC1)NCc1cccc(C(F)(F)F)c1`, for which the inhibition is -0.722% (inactive).

For `CSc1ccc(NC(=O)/C=C/C(=O)O)cc1`, the inhibition is 63.6% (active).

Take `CN(C)CCNC(=O)c1ccc(Cl)c2cc3ccccc3nc12`: the inhibition is 0.27% (inactive).

As to `O=c1[nH]n2c(-c3ccccc3)nc(O)c2c2ccccc12`, the inhibition is -9.47% (inactive).

Take `CN(C)C(CNC(=O)c1cc2ccccc2o1)c1ccccc1` (stereo not drawn): the inhibition is 2.45% (inactive).

As for `O=C1NCC(Nc2ccccc2)C(=O)N1` (stereo not drawn), the inhibition was -4.85% (inactive).

`Cc1ccc(C(C[N+](=O)[O-])c2c(C)cc3ccccn23)cc1` (stereo not drawn): the inhibition was 2.3% (inactive).

For the molecule `CC(=O)Oc1ccc(N(C(C)=O)S(=O)(=O)c2ccc3ccccc3c2)cc1Br`, the inhibition was 2.06% (inactive).

Regarding `Oc1c(CN2CCCC2)cc(COCc2ccccc2)c2cccnc12`, the inhibition was -7.26% (inactive).

On to `Cc1ccc(S(=O)(=O)N2CCN(C(=O)COC(=O)/C=C/c3cccc(Cl)c3)CC2)c(C)c1`, for which the inhibition was 5.03% (inactive).

In the case of `O=C(Nc1c(Br)cc2c(c1Br)Cc1ccccc1-2)C(F)(F)F`, the inhibition is -19.3% (inactive).

Turning to `CC(C)C[C@H]1CN([C@@H](CC(C)C)CN2CCC[C@@H]2CN2C(=O)C(=O)NC[C@@H]2Cc2ccccc2)C(=O)C(=O)N1CCc1ccccc1`, the inhibition was 3.1% (inactive).

`CCN(Cc1cc2cc(C)ccc2[nH]c1=O)S(=O)(=O)c1ccccc1`: the inhibition was 6.13% (inactive).

In the case of `CNC(=O)NC(=O)C(C)N1CCN(C/C=C/c2ccccc2)CC1` (stereo not drawn), the inhibition was -0.128% (inactive).

For `O=C1CC(c2ccccc2)C(c2ccccc2)=NN1` (stereo not drawn), the inhibition was 6.56% (inactive).

For the molecule `COc1ccccc1NC(=O)CSc1nc2sc3c(c2c(=O)n1-c1ccccc1)CCN(C)C3`, the inhibition was 59.4% (active).

As to `COc1cc2c(cc1OC)C(Nc1ccc(S(N)(=O)=O)cc1)=NC(C)(C)C2`, the inhibition was -0.292% (inactive).

As to `O=c1[nH]c2ccccc2n2c(-c3ccccc3)nnc12`, the inhibition was 127% (active).

As for `COc1ccc(CN2CC(C(=O)NCCN3CCN(c4ccccc4F)CC3)CC2=O)cc1` (stereo not drawn), the inhibition is -11.1% (inactive).

Turning to `Cc1cccc(-n2c(=O)c3c(C)c(C)sc3n(CC(N)=O)c2=O)c1`, the inhibition was -1.94% (inactive).

In the case of `O=C(CCCN1C(=O)/C(=C/c2cccs2)SC1=S)Nc1ccc(O)cc1`, the inhibition was 3.39% (inactive).

As for `C[C@H](O)[C@@H]1C(=O)N2CCc3ccc(N4CCOCC4)cc3[C@@H]2C[C@@H]1N(C)C(=O)C(C)(C)C`, the inhibition was 0.072% (inactive).

`CCOC(=O)CCC(NC(=O)c1ccc(CNc2nc3cc(C(F)(F)F)ccc3nc2C(=O)OCC)cc1)C(=O)OCC` (stereo not drawn): the inhibition is 9.24% (inactive).

For the molecule `O=C1C=C(NS(=O)(=O)c2ccccc2)C(=O)c2ccccc21`, the inhibition is -1.13% (inactive).

For the molecule `COc1cc2c(cc1OC)C(C(C)C)=NC(C)(C)C2`, the inhibition is -260% (inactive).

Consider `C=CCNC(=O)C1CC=CCC1C(=O)O` (stereo not drawn), for which the inhibition was -1.04% (inactive).

`COc1ccccc1C(=O)c1ccccc1C(=O)c1ccccc1`: the inhibition was -0.662% (inactive).

Regarding `CC/C(=C(/c1ccccc1)c1ccc(OCC[N+](C)(C)C)cc1)c1ccccc1`, the inhibition is -16.1% (inactive).

For `CC12CCCCC1=CC(=O)CC2` (stereo not drawn), the inhibition is -10.3% (inactive).

With `O=C(O)/C=C\C(=O)Nc1ccc(OCc2ccccc2)cc1`, the inhibition was 3.12% (inactive).

For `COC(=O)/C=C\C(=O)Nc1cccc([N+](=O)[O-])c1`, the inhibition is 68.2% (active).

For `CCOC(=O)Cc1csc(NC(=O)CSc2ccc(Br)cc2)n1`, the inhibition is 2.14% (inactive).

In the case of `O=C(Nc1ccc(-c2csc(Nc3cccc(C(F)(F)F)c3)n2)cc1)c1cccc(C(F)(F)F)c1`, the inhibition is -6.03% (inactive).

As to `COc1ccccc1NC(=O)C[n+]1ccccc1`, the inhibition was -9.21% (inactive).

For `Cc1cccc2sc(N(CCCN(C)C)C(=O)CCS(=O)(=O)c3ccccc3)nc12`, the inhibition was 30.9% (inactive).

For `Cc1c(CCOC(=O)CC23CC4CC(CC(C)(C4)C2)C3)sc[n+]1Cc1ccc([N+](=O)[O-])cc1`, the inhibition was 64.3% (active) and -8% (inactive).

With `Cc1ccc2c(O)c(Cc3ccccc3)c(=O)[nH]c2n1`, the inhibition was 3.15% (inactive).

`NC(=O)C1(Nc2ccccc2Cl)CCCC1`: the inhibition is -1.87% (inactive).

For `O=C(OCCOc1ccccc1Cl)c1cc(S(=O)(=O)N2CCCCC2)ccc1N1CCOCC1`, the inhibition was 2.25% (inactive).

As to `COC(=O)C1CC2=C(CC(C)(C)CC2=O)N(c2ccccc2)C1=O` (stereo not drawn), the inhibition was -0.664% (inactive).

Turning to `CC(=O)Oc1ccc(OC(C)=O)c2c1C1C=CC2CC1`, the inhibition was -1.25% (inactive).

Turning to `CC(C)C(=O)Nc1c2c(nn1-c1ccccc1)CSC2`, the inhibition is 2.65% (inactive).

In the case of `CCN(CC)S(=O)(=O)c1cccc(NC(=O)c2ccc(S(=O)(=O)N3CCCC3)cc2)c1`, the inhibition was -3.62% (inactive).

In the case of `CC(=O)Nc1ccc(NC(=O)COc2ccccc2C(=O)Nc2cccc(Cl)c2Cl)cc1`, the inhibition is -5.99% (inactive).

On to `Cc1cccc(N2CCN(c3ccc(NC(=O)/C=C\C(=O)O)cc3)CC2)c1`, for which the inhibition was 3.01% (inactive).

For the molecule `CC(C)[C@@H](C(=O)OCC(=O)c1ccc2c(c1)NC(=O)CO2)N1C(=O)c2ccccc2C1=O`, the inhibition is 2.17% (inactive).

Take `COc1cccc(/C=N/Nc2ccc(S(=O)(=O)Nc3ccccc3C(=O)O)cc2[N+](=O)[O-])c1O`: the inhibition is 31.2% (inactive).

For `COc1cccc2sc(N(CCCN(C)C)C(=O)C(c3ccccc3)c3ccccc3)nc12`, the inhibition was -2% (inactive).

Turning to `COc1ccccc1NC(=O)/C=C/C(N)=O`, the inhibition was 121% (active).

As for `COC(=O)c1ccc(CNC(=O)Cn2cc(C)c(=O)[nH]c2=O)cc1`, the inhibition is -6.85% (inactive).

With `Oc1cccc(CCc2ccccn2)c1`, the inhibition is -14.8% (inactive).

As for `C=CCCC(=O)N1C[C@H]2CON(C)[C@H]2C[C@H]1c1cccc(Nc2ccccc2)c1`, the inhibition is 7.97% (inactive).

For `O=C(c1cccnc1)N(c1cc2sc(=O)oc2c2ccccc12)S(=O)(=O)c1ccccc1`, the inhibition was 101% (active).

Consider `CC/C(=C\c1ccc(Cl)cc1)c1ccncc1`, for which the inhibition was -6.6% (inactive).

`Cc1cccc(C2c3c(n(C)c(=O)n(C)c3=O)N=C3c4ccccc4C(=O)C32)c1` (stereo not drawn): the inhibition is 29.8% (inactive).

Take `COc1cccc(CNC(=O)CCCC(=O)Nc2cccc([N+](=O)[O-])c2)c1`: the inhibition was -7.21% (inactive).

On to `COc1cc2c(cc1O)C(SC)=NC(C)(C)C2`, for which the inhibition was 85% (active).

In the case of `COc1ccc(CCC(=O)Nc2ccc(Cl)c(S(=O)(=O)N3CCOCC3)c2)cc1OC`, the inhibition was 4.5% (inactive).

Values taken from PubChem BioAssay AID540336 (Broad Institute, 2011).
